# Assay results published in PMC4336329 (PLoS ONE, 2015).
# About 2,200 (0.71%) of roughly 310,000 compounds showed an effect of 50% or more. The effect is printed as a negative number. The full list was thinned out, with strong results kept by preference.
# Target: human ether-à-go-go-related gene (hERG) potassium channel (human, UniProt Q12809)
# Experiment: primary screen, population patch clamp on CHO cells stably expressing hERG; higher = less effect of the substance
# human ether-à-go-go-related gene (hERG) potassium channel, sequence (Q12809 whole entry, looked up): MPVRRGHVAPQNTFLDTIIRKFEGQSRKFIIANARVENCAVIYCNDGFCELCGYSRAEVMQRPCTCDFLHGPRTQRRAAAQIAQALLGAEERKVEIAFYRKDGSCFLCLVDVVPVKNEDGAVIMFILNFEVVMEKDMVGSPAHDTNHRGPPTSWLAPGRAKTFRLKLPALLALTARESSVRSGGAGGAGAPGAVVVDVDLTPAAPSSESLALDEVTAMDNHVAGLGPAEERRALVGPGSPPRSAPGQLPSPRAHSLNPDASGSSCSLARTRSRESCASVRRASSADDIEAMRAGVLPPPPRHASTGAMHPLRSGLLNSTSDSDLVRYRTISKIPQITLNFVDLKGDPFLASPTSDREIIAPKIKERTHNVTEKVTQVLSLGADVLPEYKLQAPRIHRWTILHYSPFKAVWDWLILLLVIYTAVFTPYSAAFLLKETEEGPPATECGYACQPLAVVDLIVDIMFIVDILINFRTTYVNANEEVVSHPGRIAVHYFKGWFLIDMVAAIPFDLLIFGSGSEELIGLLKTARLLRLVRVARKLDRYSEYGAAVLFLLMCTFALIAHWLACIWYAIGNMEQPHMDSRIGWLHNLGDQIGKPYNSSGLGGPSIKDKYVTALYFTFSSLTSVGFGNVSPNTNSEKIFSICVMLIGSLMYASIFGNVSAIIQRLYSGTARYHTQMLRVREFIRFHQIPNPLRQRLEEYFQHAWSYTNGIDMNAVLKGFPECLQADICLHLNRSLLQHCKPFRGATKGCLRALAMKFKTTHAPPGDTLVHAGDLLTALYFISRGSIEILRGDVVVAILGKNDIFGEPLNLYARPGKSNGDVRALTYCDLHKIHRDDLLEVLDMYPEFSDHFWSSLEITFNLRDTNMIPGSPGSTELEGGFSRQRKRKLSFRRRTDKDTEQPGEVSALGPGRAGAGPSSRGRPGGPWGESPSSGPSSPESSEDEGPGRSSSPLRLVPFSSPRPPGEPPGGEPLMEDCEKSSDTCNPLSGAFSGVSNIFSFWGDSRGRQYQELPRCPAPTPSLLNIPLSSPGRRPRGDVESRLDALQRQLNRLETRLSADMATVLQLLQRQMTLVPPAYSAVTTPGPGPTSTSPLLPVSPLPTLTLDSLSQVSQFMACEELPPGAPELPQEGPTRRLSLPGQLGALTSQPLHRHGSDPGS
row,SMILES,"hERG current change (%, negative = inhibition) at 1uM"
1,CC(C)OCCCn1c(=NC(=O)c2cccs2)c(C#N)cc2c(=O)n3ccccc3nc21,-67.1%
2,O=c1oc2cc(Oc3ccc(C(F)(F)F)cc3[N+](=O)[O-])ccc2c2c1CCCC2,7.24%
3,CCn1ccnc1CN1CCN(CC=C(C)C)C(CCO)C1 (centres unmarked),9.77%
4,COc1ccccc1N1CCN(CC(=O)Nc2ccc3c(c2)OCCO3)CC1,-0.304%
5,Cc1c(CN(C)C)c2c(n1Cc1ccccc1)C(=O)c1ccc(Br)cc1-2.Cl,-16.4%
6,NC(=O)C1(c2ccccc2)CCC(=O)N1c1ccccc1 (centres unmarked),14.8%
7,COC(=O)c1[nH]c2ccc(Cl)cc2c1NC(=O)CN1CCC(C(N)=O)CC1,10.6%
8,Cc1cccc(OCC(O)CN2CCN(CCN3C(=O)c4cccc5cccc(c45)C3=O)CC2)c1C (centres unmarked),15.1%
9,Cc1ccccc1OCCC(=O)Nc1ccc(F)c(Cl)c1,13.7%
10,S=C(Nc1ccc(Cl)cc1)N(CCCN1CCOCC1)Cc1ccco1,-8.98%
11,CC(C)CCN(C(=O)Nc1ccc(Cl)cc1)C1CCN(C(C)C)CC1,-57.6%
12,CCn1cc(Cl)c(C(=O)Nc2nc3ccccc3n2CCN2CCCCC2)n1,-51.8%
13,NC(=O)CSc1nnc(-c2ccccn2)n1N,12.4%
14,CCOC(=O)N1CCC(NC(=O)c2cnn3cccnc23)CC1,-4.76%
15,O=S(=O)(N/N=C/c1cn(Cc2ccccc2)c2ccccc12)c1ccccc1,6.23%
16,CCN(CC)CCN(Cc1cc2ccc(C)cc2[nH]c1=O)C(=O)Nc1ccc(Cl)cc1,-78.4%
17,CCOc1ccc(S(=O)(=O)N(CC(=O)NCc2ccncc2)c2ccc(C)cc2)cc1,-14.6%
18,Cc1cc(C)cc(N2C(=O)CC(c3ccccc3)CC2=O)c1,10.3%
19,COc1ccc(CNC(=O)CCC(=O)N2CC(C)Oc3ccccc32)cc1 (centres unmarked),-0.874%
20,CC(=O)Nc1ccc(CN2CCC(CO)(CCOc3ccccc3)CC2)cc1,-43.8%
21,COc1ccc(NC(=O)N2CCN(c3ccc([N+](=O)[O-])cc3)CC2)cc1OC,-63.2%

row,SMILES,"hERG current change (%, negative = inhibition) at 1uM"
1,CCc1nnc(N2C(=N)SCC2=O)s1,4.71%
2,CCn1cc(CN2CCC(n3nccc3NC(=O)c3cccc(F)c3)CC2)cn1,6.11%
3,CN1CCN(C(=O)/C(=C\c2cccs2)NC(=O)c2ccccc2)CC1,-78.3%
4,COc1ccc(C)cc1N/C(N)=N/c1nc(C)cc(C)n1,-64.7%
5,COc1ccc(C(=O)NC2CC3CCCC(C2)N3Cc2ccccc2)cc1 (centres unmarked),-15.7%
6,CSc1ccc(CN(C)CC(=O)Nc2c(F)cccc2F)cc1.O=C(O)C(=O)O,7.89%
7,CCS(=O)(=O)NCCCc1ccccc1,-5.33%
8,O=C1NN(c2ccc(Cl)c(Cl)c2)C(=O)/C1=C/c1ccc(-c2ccccc2C(=O)O)o1,13%
9,O=S(=O)(Nc1cc(F)ccc1F)c1cccc2nsnc12,14.5%
10,Cc1cc(N2CCN(c3ccccc3Cl)CC2)n2cc(-c3ccccc3)nc2n1,-2.03%
11,CC(C)Cc1cc(C(=O)O)n[nH]1,5.43%
12,CCn1cc(CNC(=O)c2ccc3nc(Cc4ccccc4F)oc3c2)cn1,11.3%
13,CCN(CC(=O)NCc1ccc(Cl)cc1)C(=O)c1ccc2cc(OC)ccc2c1,7.72%
14,N#Cc1ccc(CN2CCN(C(=O)CCNS(=O)(=O)c3ccc(F)c(Cl)c3)CC2)cc1,-29.3%
15,COc1ccccc1NC(=O)CN1CCN(CC(=O)Nc2ccc3c(c2)OCCO3)CC1,-10.6%
16,Clc1ccc(SCCOCCN2CCCCC2)cc1.O=C(O)C(=O)O,-61.1%
17,Cc1ccc2nc(NCCO)nc(-c3ccccc3)c2c1,1.36%
18,CC(=O)Nc1ccc(CN(C)CC2CCCN(CCc3cccc(C(F)(F)F)c3)C2)cc1 (centres unmarked),-18.4%
19,CNc1c([N+](=O)[O-])cnn1-c1ccccc1Cl,-13.4%
20,Cc1ccc(N2CC(O)Cn3c2nc2c3c(=O)n(C)c(=O)n2C)cc1 (centres unmarked),13.5%
21,O=C(N1CCOCC1)N1c2ccccc2CC(N2CCOCC2)c2ccccc21 (centres unmarked),17%

row,SMILES,"hERG current change (%, negative = inhibition) at 1uM"
1,COCCCNC(=S)N1CCN(c2ccc([N+](=O)[O-])cc2)CC1,-64.8%
2,CC[n+]1ccccc1/C=C/Nc1ccccc1.[I-],-5.67%
3,O=C1NC(c2ccc3c(c2)OCO3)Oc2ccccc21 (centres unmarked),7.7%
4,CCOC(=O)c1ccc(NC(=O)N2C[C@@H]3C[C@@H](C2)c2cccc(=O)n2C3)cc1,7.4%
5,COc1ccc(NC(=O)CN(C)C(=O)CCCc2nc3ccccc3s2)cc1,-15.7%
6,CCCNc1c(NS(=O)(=O)c2ccc(OC)c(OC)c2)c(=O)oc2ccccc12,-77.2%
7,O=C(CSc1nc(-c2ccccc2)cc(=O)[nH]1)Nc1ccc(F)c(F)c1,12.9%
8,CCOC(=O)c1[nH]c2ccc(Br)cc2c1NC(=O)CCN1CCCC(C)C1 (centres unmarked),-66.8%
9,CCOc1ccc(C(=O)NC2CC3CCCC(C2)N3Cc2ccccc2)cc1 (centres unmarked),-20.4%
10,CC(/C=C/c1ccc(N(C)C)cc1)=N\N=C(/N)SC1CC(=O)N(c2ccc(C(=O)O)cc2)C1=O (centres unmarked),3.7%
11,O=C(CN1C(=O)CSC1=O)N1CCCC(Nc2ccc(F)cc2)C1 (centres unmarked),11.5%
12,O=c1nc2ccccc2c2n1CC(CN1CCN(c3ccc(F)cc3)CC1)N2 (centres unmarked),-65.6%
13,O=[N+]([O-])c1ccc(OCC(O)CN2CCN(c3ccccc3F)CC2)cc1 (centres unmarked),-77.6%
14,c1ccc(CSc2ccc3nnc(-c4ccccn4)n3n2)cc1,-26.6%
15,CSc1nc(SCC(=O)NCc2ccco2)c2c3c(sc2n1)CN(C)CC3,4.1%
16,O=C(CSc1nc2c(sc3ccccc32)c(=O)n1CCCN1CCCC1)NCc1ccco1,-70.1%
17,CCn1c(SCC(=O)Nc2nc(C)cs2)nnc1-c1ccoc1C,10.4%
18,CCOC(=O)C1(Cc2ccccc2)CCCN(Cc2ccc(OCC)c(CO)c2)C1 (centres unmarked),4.54%
19,O=C(Nc1cccc(Cl)c1)NC1CCS(=O)(=O)C1 (centres unmarked),12.9%
20,Cc1ccc(NC(=O)CSc2sc3c(O)cc(=O)[nH]c3c2C#N)c(F)c1,-4.66%
21,Cc1ccc(Nc2nc(NCCCN3CCOCC3)nc(N)c2[N+](=O)[O-])cc1,-56.2%

row,SMILES,"hERG current change (%, negative = inhibition) at 1uM"
1,CCOC(=O)C1(CC2CCCCO2)CCN(Cc2c(C)cc(C)cc2-n2cccn2)CC1 (centres unmarked),-84.1%
2,CCc1nnc(NC(=O)c2cc(S(=O)(=O)N3CCCCC3)ccc2C)s1,1.93%
3,O=C(c1ccccc1)N1CCN(C(=O)c2ccc([N+](=O)[O-])cc2)CC1,-4.32%
4,CC(=O)c1coc2ccc(OCC(=O)O)cc12,-0.294%
5,CC(C)n1c(O)c(N=Nc2ccc(Cl)nn2)c2ccccc21,10.7%
6,O=C(O)C(=O)O.O=[N+]([O-])c1ccc(S(=O)(=O)N2CCN(C3CCN(Cc4ccccc4)CC3)CC2)cc1,-78.1%
7,COc1ccc2c(c1)C(NC(C)=O)C(=O)N2CCc1ccccc1 (centres unmarked),3.02%
8,Cc1ccc(C(=O)N/C(=C\c2ccc(-c3cccc([N+](=O)[O-])c3)o2)C(=O)NCCCN2CCOCC2)cc1,-74.7%
9,Cc1nc(-c2ccccc2)nc2[nH]c(C(C)C)cc(=O)c12,-5.88%
10,Cc1c2ccccc2nc2c(F)c(N(C)C)c(F)c(F)c12,19.7%
11,Cc1cc(C)nc(/N=C(\N)N(Cc2ccccc2)Cc2ccccc2)n1,-31.2%
12,O=[N+]([O-])c1ccc(N2CCN(Cc3ccc4c(c3)OCO4)CC2)nc1,-29.2%
13,Clc1ccc(-c2nc(NCCN3CCOCC3)c3ccccc3n2)cc1,-16.9%
14,COc1cccc(C(=O)C2CCCN(Cc3ccccn3)C2)c1 (centres unmarked),-0.481%
15,CCOC(=O)C1(CCCc2ccccc2)CCN(Cc2cnn(C)c2)CC1,-46.4%
16,Cc1nc(SCC(=O)N2CCN(C(=O)c3ccco3)CC2)c2c(C)c(C)sc2n1,-43.9%
17,CN(Cc1ccccc1)C(=O)N1CCOCC1,17.7%
18,Cl.O=S1(=O)N=C(N(CCO)/N=C/c2ccncc2)c2ccccc21,7.58%
19,COC(=O)C(C(=O)Nc1cccc(Cl)c1C)C1CCCC1 (centres unmarked),5.04%
20,CCOc1ccccc1NC(=O)C(NCCN(C)C)c1ccccc1.O=C(O)C(=O)O (centres unmarked),-49.1%
